Most compounds without a hit are left out; they make up all but 3.6% or so of the library.
Pf apPOL inh = Pf-apPOL inhibitors, biochemical, fluorescence; Plasmodium falciparum apicoplast DNA polymerase (apPOL); Recombinant Pf-apPOL, molecular beacon fluorescence, 1.5 h; inhibition, % at 10 µM; hit rate 0.25% among 210,000
mHTT CaM bind = mutant huntingtin-calmodulin interaction inhibitors – biochemical, AlphaScreen, primary screen; P42858; AlphaScreen His-mHTT/GST-CaM binding, luminescence; inhibition, % at 15 µM; hit rate 3.6% among 190,000; AID 1671202, 2021;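 note: 0% = both proteins with DMSO and 100% = one protein alone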
An asterisk follows results filed as active; . = not tested or not shown. Cut-off read from the data, not from the text of the source: active = inhibition above about 50%; inactive = the rest.

SMILES	Pf apPOL inh	mHTT CaM bind
O=C1/C(=C/c2cccnc2)CC/C1=C\c1cccnc1	0.7	4.0
COc1ccc(OCC(O)CC(=O)O)cc1 (stereo not drawn)	-4.9	-10.6
CCCSc1nnc2c(n1)OC(c1ccco1)Nc1ccccc1-2 (stereo not drawn)	-4.9	7.0
COc1ccccc1CCC(=O)N1CCCC1c1nc(-c2cccc(C)c2)no1 (stereo not drawn)	-0.7	-4.9
O=C1C(=Cc2ccccc2)Cc2ccccc21	-11.7	.
Cc1ccc(C)n1-c1ccc(Cc2ccncc2)cc1	-4.0	64.9*
O=C(NC(NCCc1ccccc1)C(Cl)(Cl)Cl)c1ccco1 (stereo not drawn)	-0.9	-10.0
COc1cccc(C(=O)Nc2c3c(nn2-c2cccc(C)c2C)CS(=O)C3)c1 (stereo not drawn)	-2.4	-2.0
COc1ccc(-n2nc3c(c2NC(=O)c2ccc(C(C)(C)C)cc2)CSC3)cc1	3.4	100.0*
CC1=NN(C(=O)C(C)C)C(O)(c2ccc(Br)cc2)C1 (stereo not drawn)	-1.2	21.0
Cc1cc2nc(-c3ccc(C)c(NC(=O)c4ccccc4[N+](=O)[O-])c3)oc2cc1C	4.8	4.9
CNC(=O)N1CCC2(CC1)Nc1cc(F)ccc1-n1cccc12	4.5	36.5
O=C(Nc1ccc(F)cc1)N1CCn2cccc2C1Cc1ccccc1 (stereo not drawn)	-8.1	69.0*
CC1CN(C(=O)COc2ccccc2)CC1c1nc(-c2ccncc2)no1 (stereo not drawn)	-6.3	1.9
Cc1ccc2nc(-c3ccc(Cl)cc3)cn2c1	-13.7	7.6
O=C(c1ccccc1)N1CCC(CCNS(=O)(=O)c2ccc(F)cc2)CC1	-1.6	25.9
O=C(C1Cc2cc(C(F)(F)F)ccc2N2CCSCC12)N1CCOCC1 (stereo not drawn)	-5.2	83.1*
CCc1noc(-c2cccnc2N2CCCN(Cc3ccc(Br)cc3)CC2)n1	6.1	-36.1
O=S(=O)(c1cccn2cnnc12)N(Cc1ccc(F)cc1)c1ccc(F)cc1	24.9	31.7
CCOc1ccc(N=C2C(=O)N(CN3CCCC(C)C3)c3ccccc32)cc1 (stereo not drawn)	-1.1	10.0
CC(=O)Nc1ccc(SCCN2CCN(CCc3ccccc3)CCC2=O)cc1	-5.4	16.1
O=C(CSc1cccc2cccnc12)c1ccc(F)cc1	-7.5	5.0
CC(=O)Nc1ccc(-c2nc3ccc(NC(C)=O)cc3[nH]2)cc1	81.4*	0.8
Nc1nnc(-c2ccccc2I)s1	-4.7	-1.7
Cc1nc(C2CCCN2C(=O)CCc2ccccc2)n[nH]1 (stereo not drawn)	0.0	0.4
SMILES	Pf apPOL inh	mHTT CaM bind
COc1ccc(CCNC(=O)c2cn(C)nc2C)cc1OC	-7.6	-11.9
Cc1ccc2[nH]c3c(c2c1)CCCC3NCc1ccc(F)cc1 (stereo not drawn)	15.8	57.0*
O=[N+]([O-])c1cc(S(=O)(=O)Nc2ccc3oc4c(c3c2)CCCC4)ccc1Cl	-9.3	75.0*
O=[N+]([O-])c1ccc(CSc2ccccn2)cc1	-0.4	.
COc1ccc(NC(=O)N2CCC3(C2)C(=O)Nc2ccccc23)c(OC)c1 (stereo not drawn)	-4.0	8.5
COc1ccccc1CN1CCc2nc(Nc3ccc4c(c3)OCO4)ncc2C1	-0.5	51.0*
O=C(NCCc1cccs1)C1Cc2ccccc2N2CCN(c3ccccc3)CC12 (stereo not drawn)	-3.5	94.7*
O=C(C1CC(=O)N(c2ccc(F)cc2)C1)N1CC(c2nc(-c3ccccn3)no2)C1 (stereo not drawn)	-2.2	11.9
COc1ccc(C(=O)N2CCc3cc(OC)c(OC)cc3C2)cc1OC	-5.2	-3.0
COc1ccccc1NC(=O)c1c(N)sc2c1CCCC2	-4.5	30.7
CCN(CC)C(=O)c1cc2c(s1)CCC(C(=O)N1CCN(C)CC1)C2 (stereo not drawn)	-6.1	3.1
CCn1ccc2oc(C)c(C(=O)N3CCN(c4cccc(C)c4C)CC3)c2c1=O	-4.3	66.3*
OC(COCC12CC3CC(CC(C3)C1)C2)CN1CCN(c2ccccc2F)CC1 (stereo not drawn)	-4.1	32.6
Cc1cc(C)nc(SCc2cc(=O)c(OC(=O)c3cc4ccccc4o3)co2)n1	2.1	92.2*
O=C(O)C1Nc2ccc([N+](=O)[O-])cc2C2C=CCC12 (stereo not drawn)	3.4	-0.6
COCCn1cc2c3c(cccc31)CN(C(=O)c1ccccc1OC)CC2	-3.9	52.1*
COC(=O)Oc1c(Cl)cc2oc(=O)sc2c1Br	2.5	93.0*
COc1cccc(C(C)NC(=O)c2cc(C)on2)c1 (stereo not drawn)	-3.3	-2.0
Cc1ccccc1OCC1CN(CN2CCCCC2)C(=O)O1 (stereo not drawn)	3.7	4.0
Cc1nn(Cc2ccc(Cl)cc2)c(C)c1NC(=O)CCC(=O)O	-8.5	-1.0
CC(C)NC(=O)N1CCC2(CC1)Nc1cc(F)ccc1-n1cccc12	1.8	33.9
O=C(CS(=O)(=O)Cc1ccccc1)Nc1nc(-c2cc3ccccc3o2)cs1	-6.5	0.7
COC(=O)c1ccc2c(=O)n(-c3ccccc3)c(N3CCN(c4ccccn4)CC3)nc2c1	0.3	-13.1
Cc1cc(OCC(=O)NC2CCCCC2C)cc(C)c1Cl (stereo not drawn)	-5.7	-14.0
O=C(CSc1nnc(-c2ccco2)c(-c2ccco2)n1)Nc1cccc(Br)c1	-3.3	100.0*
SMILES	Pf apPOL inh	mHTT CaM bind
COc1ccc(NCc2ccc(C)cc2C)cc1OC	1.2	82.9*
CCCCN(CCCNC(=O)C1CC(=O)N(CCc2ccccc2)C1)c1ccccc1 (stereo not drawn)	1.5	79.5*
COC1=CC(=Cc2c(N)n3nc(-c4ccccc4C)sc3nc2=O)C=CC1=O	-1.0	57.0*
CCOc1ccc(C(=O)N2CCC(c3noc(-c4ccccc4C)n3)CC2)cc1OCC	-4.1	11.3
COCCN=C1Nc2ccccc2NC12CCCN(C(=O)Cc1cccc(OC)c1)C2 (stereo not drawn)	-2.9	39.3
COc1ccc([N+](=O)[O-])cc1NC(=O)C1CCCCC1	-1.9	-2.4
COc1ccc(NC(=O)N2CCn3cccc3C2Cc2ccccc2)c(OC)c1 (stereo not drawn)	-1.2	53.6*
CN(N=Cc1cc(Cl)cc(Cl)c1O)C(=S)SCc1c(F)cccc1Cl	4.9	.
CNC(=O)CSc1ncc(-c2ccc(Br)cc2)n1Cc1ccccc1	-7.8	69.1*
CCc1ccc(CNC(=O)C2CCN(c3cc(=O)n(C)c(=O)n3CC)CC2)cc1	-4.4	40.9
O=C(c1ccccc1)N1CCC(n2c(-c3ccoc3)nc3cccnc32)C1 (stereo not drawn)	-2.5	18.9
COc1ccccc1[C@H]1C(c2ccccc2)=NN(c2ccccc2)[C@@H]1CO	-0.8	4.6
CC(=O)NC(c1ccc(N(C)C)cc1)c1cc(Cl)c2cccnc2c1O (stereo not drawn)	-4.7	96.0*
Cc1cc(C)nc(N=C(N)Nc2ccc(Cl)cc2Cl)n1	-3.6	-3.0
COc1ccc(O)c(C2Oc3ccccc3C3CC(c4cccs4)=NN32)c1 (stereo not drawn)	2.6	49.0
CNC(=O)N1CCCC(c2cccc(C(=O)N3CCN(c4ccccc4)CC3)c2)C1 (stereo not drawn)	-7.4	-1.0
Cc1cccc(NC(=O)N2CCCC2c2ccc(Cl)cc2)c1 (stereo not drawn)	-0.3	-17.3
